Measured values published in ChEMBL document CHEMBL1961873, “Compounds: GSK PKIS; Assays: Nanosyn kinase panel” (2012).

Legend:
[1] = biological target: Ribosomal protein S6 kinase alpha-6 (Homo sapiens) (UniProt Q9UK32); conditions: at 1 µM;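 note: each value is a mean inhibition of RSK4 from a GSK PKIS panel screen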
[2] = biological target: T1, Serine/threonine-protein kinase Sgk1 (Homo sapiens) (UniProt O00141); conditions: at 0.1 µM
T1 sequence (whole entry): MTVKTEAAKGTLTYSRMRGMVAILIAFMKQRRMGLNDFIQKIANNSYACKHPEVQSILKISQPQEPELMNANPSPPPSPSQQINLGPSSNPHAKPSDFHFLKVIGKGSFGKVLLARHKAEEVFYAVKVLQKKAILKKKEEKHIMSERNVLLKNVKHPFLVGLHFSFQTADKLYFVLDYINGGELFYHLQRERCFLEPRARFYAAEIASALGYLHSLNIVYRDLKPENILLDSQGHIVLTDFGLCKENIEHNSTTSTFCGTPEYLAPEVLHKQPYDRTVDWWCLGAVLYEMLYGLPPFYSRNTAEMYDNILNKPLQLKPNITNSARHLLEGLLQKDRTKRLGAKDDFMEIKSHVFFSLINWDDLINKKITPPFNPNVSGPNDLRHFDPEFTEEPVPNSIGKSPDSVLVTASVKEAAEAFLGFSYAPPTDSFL

[3] = biological target: T1, Serine/threonine-protein kinase Sgk1 (Homo sapiens); conditions: at 1 µM
[4] = biological target: T2, Serine/threonine-protein kinase Sgk2 (Homo sapiens) (UniProt Q9HBY8); conditions: at 0.1 µM
T2 sequence (whole entry): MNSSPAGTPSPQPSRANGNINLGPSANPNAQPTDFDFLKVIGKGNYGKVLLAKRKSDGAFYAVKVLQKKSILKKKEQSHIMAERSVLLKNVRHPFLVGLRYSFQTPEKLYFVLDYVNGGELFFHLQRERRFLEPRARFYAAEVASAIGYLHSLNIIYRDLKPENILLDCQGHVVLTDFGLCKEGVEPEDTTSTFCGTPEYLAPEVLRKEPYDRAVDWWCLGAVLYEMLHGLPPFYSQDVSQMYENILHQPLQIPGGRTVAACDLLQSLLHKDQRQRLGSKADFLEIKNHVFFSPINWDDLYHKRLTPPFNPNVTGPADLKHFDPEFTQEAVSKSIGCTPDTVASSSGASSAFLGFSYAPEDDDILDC

[5] = biological target: T2, Serine/threonine-protein kinase Sgk2 (Homo sapiens); conditions: at 1 µM
[6] = biological target: T3, Serine/threonine-protein kinase Sgk3 (Homo sapiens) (UniProt Q96BR1); conditions: at 0.1 µM
T3 sequence (whole entry): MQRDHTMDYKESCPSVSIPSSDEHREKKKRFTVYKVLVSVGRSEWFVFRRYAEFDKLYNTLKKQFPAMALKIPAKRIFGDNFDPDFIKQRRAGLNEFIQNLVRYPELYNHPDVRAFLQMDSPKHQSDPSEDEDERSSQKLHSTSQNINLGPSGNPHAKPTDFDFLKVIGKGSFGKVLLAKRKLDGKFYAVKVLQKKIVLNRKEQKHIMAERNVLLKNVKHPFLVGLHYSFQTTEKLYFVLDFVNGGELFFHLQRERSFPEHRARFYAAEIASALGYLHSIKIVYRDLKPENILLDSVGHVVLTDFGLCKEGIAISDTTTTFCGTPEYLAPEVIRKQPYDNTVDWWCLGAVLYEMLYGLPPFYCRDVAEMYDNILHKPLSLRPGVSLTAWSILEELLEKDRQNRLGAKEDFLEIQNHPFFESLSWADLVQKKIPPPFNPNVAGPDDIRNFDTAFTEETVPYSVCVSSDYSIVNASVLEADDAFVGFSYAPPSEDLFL

[7] = biological target: T3, Serine/threonine-protein kinase Sgk3 (Homo sapiens); conditions: at 1 µM
[8] = biological target: 5'-AMP-activated protein kinase catalytic subunit alpha-1 (Homo sapiens) (UniProt Q13131); conditions: at 0.1 µM
[9] = biological target: 5'-AMP-activated protein kinase catalytic subunit alpha-1 (Homo sapiens) (UniProt Q13131); conditions: at 1 µM
[10] = biological target: 5'-AMP-activated protein kinase catalytic subunit alpha-2 (Homo sapiens) (UniProt P54646); conditions: at 0.1 µM
[11] = biological target: 5'-AMP-activated protein kinase catalytic subunit alpha-2 (Homo sapiens) (UniProt P54646); conditions: at 1 µM
[12] = biological target: T4, NUAK family SNF1-like kinase 1 (Homo sapiens) (UniProt O60285); conditions: at 0.1 µM
T4 sequence (whole entry): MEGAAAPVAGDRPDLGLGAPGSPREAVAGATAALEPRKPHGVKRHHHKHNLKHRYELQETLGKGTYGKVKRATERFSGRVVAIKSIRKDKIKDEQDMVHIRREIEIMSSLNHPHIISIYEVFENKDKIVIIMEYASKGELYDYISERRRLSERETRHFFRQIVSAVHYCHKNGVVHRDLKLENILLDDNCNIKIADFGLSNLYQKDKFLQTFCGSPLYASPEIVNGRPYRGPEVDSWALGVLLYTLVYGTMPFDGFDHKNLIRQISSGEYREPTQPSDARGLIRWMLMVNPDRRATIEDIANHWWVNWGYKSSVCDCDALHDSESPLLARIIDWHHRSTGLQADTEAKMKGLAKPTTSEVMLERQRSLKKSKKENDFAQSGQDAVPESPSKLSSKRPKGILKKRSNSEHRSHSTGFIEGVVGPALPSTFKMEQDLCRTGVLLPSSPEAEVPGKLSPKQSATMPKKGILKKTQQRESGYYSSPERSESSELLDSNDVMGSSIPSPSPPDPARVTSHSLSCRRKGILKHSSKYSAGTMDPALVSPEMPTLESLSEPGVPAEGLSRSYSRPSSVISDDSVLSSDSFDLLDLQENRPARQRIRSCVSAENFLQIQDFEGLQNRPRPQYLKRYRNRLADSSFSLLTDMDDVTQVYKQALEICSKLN

[13] = biological target: T4, NUAK family SNF1-like kinase 1 (Homo sapiens); conditions: at 1 µM
[14] = biological target: T5, Serine/threonine-protein kinase BRSK1 (Homo sapiens) (UniProt Q8TDC3); conditions: at 0.1 µM
T5 sequence (whole entry): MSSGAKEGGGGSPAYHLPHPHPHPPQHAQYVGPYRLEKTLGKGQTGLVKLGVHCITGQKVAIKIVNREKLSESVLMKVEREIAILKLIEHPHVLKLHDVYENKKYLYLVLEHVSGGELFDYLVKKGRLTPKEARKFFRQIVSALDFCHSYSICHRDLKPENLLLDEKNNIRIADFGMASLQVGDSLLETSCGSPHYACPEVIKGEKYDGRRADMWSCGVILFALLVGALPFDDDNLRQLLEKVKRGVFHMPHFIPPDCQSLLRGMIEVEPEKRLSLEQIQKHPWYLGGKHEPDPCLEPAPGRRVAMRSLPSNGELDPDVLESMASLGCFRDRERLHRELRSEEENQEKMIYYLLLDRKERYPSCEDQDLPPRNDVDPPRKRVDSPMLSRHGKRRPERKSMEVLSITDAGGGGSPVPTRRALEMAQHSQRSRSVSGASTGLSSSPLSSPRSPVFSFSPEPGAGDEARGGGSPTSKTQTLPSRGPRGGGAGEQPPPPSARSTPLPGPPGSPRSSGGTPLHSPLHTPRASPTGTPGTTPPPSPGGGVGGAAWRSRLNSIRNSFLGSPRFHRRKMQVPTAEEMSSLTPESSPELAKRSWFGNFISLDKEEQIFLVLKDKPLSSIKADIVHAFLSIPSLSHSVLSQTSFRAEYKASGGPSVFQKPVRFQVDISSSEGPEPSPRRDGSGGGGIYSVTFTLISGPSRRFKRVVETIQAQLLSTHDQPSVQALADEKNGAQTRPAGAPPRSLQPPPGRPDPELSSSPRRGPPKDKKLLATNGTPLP

[15] = biological target: T5, Serine/threonine-protein kinase BRSK1 (Homo sapiens); conditions: at 1 µM
[16] = biological target: T6, Serine/threonine-protein kinase BRSK2 (Homo sapiens) (UniProt Q8IWQ3); conditions: at 0.1 µM
T6 sequence (whole entry): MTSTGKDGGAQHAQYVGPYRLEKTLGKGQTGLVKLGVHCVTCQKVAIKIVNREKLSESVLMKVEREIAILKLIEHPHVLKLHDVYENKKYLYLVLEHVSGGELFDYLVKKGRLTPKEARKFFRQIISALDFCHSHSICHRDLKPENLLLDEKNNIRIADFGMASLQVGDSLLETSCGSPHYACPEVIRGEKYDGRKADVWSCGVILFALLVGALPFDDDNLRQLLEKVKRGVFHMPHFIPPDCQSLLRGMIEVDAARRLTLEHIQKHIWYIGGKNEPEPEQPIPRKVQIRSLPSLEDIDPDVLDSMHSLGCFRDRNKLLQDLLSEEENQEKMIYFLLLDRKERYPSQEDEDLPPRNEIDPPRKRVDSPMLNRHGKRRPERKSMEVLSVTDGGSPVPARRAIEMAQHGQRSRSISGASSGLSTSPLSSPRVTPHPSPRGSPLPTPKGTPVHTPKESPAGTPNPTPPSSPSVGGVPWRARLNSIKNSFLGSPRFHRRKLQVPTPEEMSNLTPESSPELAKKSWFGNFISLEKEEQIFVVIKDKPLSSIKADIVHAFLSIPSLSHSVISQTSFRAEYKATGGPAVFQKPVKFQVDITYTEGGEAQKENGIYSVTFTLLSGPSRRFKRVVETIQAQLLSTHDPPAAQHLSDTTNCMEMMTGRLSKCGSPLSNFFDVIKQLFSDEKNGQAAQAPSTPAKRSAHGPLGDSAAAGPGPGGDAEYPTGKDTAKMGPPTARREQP

[17] = biological target: T6, Serine/threonine-protein kinase BRSK2 (Homo sapiens); conditions: at 1 µM
[18] = biological target: Calcium/calmodulin-dependent protein kinase type 1D (Homo sapiens) (UniProt Q8IU85); conditions: at 0.1 µM
[19] = biological target: Calcium/calmodulin-dependent protein kinase type 1D (Homo sapiens) (UniProt Q8IU85); conditions: at 1 µM
[20] = biological target: Calcium/calmodulin-dependent protein kinase type II subunit alpha (Homo sapiens) (UniProt Q9UQM7); conditions: at 0.1 µM;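 note: reported values are averages (mean inhibition of CAMK2A)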
Sequence of Calcium/calmodulin-dependent protein kinase type II subunit alpha (Homo sapiens) (Q9UQM7 whole entry): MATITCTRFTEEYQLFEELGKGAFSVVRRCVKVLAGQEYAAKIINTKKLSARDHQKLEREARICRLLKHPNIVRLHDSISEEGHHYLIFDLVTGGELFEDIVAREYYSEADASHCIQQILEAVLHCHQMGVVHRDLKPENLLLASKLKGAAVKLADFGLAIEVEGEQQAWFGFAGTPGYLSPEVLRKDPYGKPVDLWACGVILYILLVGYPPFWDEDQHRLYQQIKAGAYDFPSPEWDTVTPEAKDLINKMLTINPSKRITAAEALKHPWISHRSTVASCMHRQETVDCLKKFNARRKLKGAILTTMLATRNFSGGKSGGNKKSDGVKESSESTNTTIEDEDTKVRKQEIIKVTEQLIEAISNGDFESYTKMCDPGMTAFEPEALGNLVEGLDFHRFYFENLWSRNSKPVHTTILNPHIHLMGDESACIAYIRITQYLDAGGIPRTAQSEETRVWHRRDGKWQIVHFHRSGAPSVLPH

Sequence of Calcium/calmodulin-dependent protein kinase type 1D (Homo sapiens) (Q8IU85 whole entry, looked up): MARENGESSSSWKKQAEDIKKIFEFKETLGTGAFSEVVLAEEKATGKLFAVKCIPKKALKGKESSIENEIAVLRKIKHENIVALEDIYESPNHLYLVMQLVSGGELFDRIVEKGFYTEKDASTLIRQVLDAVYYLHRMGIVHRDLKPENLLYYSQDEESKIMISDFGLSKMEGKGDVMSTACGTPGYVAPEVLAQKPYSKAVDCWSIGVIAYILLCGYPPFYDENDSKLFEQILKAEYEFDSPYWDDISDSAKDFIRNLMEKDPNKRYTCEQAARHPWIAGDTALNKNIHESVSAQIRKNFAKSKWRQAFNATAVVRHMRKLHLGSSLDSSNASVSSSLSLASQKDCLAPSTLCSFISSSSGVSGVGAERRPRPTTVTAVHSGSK
Sequence of 5'-AMP-activated protein kinase catalytic subunit alpha-2 (Homo sapiens) (P54646 whole entry, looked up): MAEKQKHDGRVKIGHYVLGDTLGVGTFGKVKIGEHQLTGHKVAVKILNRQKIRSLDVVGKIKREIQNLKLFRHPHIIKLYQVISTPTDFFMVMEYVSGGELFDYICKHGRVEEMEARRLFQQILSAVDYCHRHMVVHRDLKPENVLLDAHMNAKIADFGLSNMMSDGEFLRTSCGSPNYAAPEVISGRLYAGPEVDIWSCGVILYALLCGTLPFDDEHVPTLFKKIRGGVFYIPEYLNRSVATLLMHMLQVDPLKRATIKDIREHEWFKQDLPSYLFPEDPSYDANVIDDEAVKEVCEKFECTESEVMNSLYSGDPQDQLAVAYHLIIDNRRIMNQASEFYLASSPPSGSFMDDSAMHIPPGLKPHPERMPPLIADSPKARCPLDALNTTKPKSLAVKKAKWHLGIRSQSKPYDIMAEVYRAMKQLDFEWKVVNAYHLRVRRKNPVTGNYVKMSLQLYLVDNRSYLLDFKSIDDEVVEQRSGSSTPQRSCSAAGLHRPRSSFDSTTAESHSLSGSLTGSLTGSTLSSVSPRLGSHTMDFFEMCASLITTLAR
Sequence of 5'-AMP-activated protein kinase catalytic subunit alpha-1 (Homo sapiens) (Q13131 whole entry, looked up): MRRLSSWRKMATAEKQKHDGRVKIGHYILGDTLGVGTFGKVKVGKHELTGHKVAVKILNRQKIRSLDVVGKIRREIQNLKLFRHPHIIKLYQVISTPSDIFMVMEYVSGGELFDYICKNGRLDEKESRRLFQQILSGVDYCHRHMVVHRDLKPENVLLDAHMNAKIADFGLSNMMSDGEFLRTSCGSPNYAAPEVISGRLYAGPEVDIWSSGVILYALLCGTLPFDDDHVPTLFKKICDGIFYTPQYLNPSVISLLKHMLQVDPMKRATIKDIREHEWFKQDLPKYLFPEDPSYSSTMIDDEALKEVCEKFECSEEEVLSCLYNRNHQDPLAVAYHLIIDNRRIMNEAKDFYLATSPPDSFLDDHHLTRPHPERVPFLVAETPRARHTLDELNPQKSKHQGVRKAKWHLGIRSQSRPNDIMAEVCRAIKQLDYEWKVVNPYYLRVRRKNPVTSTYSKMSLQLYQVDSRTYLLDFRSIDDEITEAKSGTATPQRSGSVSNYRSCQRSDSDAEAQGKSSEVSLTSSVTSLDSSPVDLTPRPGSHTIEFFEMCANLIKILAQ
Sequence of Ribosomal protein S6 kinase alpha-6 (Homo sapiens) (Q9UK32 whole entry): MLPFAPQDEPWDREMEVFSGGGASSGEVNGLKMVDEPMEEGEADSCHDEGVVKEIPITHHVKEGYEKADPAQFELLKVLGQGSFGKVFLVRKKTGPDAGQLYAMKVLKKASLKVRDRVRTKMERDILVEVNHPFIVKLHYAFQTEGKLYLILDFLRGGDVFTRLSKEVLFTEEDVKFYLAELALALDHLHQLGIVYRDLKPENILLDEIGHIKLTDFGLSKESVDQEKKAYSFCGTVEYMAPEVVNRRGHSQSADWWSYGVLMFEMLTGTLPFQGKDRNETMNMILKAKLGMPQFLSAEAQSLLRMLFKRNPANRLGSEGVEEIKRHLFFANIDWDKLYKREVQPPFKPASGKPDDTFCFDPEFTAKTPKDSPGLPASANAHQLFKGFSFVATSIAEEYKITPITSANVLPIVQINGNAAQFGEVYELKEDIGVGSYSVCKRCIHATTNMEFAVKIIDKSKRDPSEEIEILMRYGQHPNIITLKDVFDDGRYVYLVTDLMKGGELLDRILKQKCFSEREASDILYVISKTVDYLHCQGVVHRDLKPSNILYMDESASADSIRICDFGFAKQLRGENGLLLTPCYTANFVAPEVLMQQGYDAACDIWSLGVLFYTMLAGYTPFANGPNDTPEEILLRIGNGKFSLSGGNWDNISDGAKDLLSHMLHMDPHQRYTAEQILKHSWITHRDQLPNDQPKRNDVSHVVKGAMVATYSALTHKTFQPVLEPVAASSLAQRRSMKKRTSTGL

[O-][S+]1CCN(Cc2ccc(-c3ccc4ncnc(Nc5ccc(OCc6cccc(F)c6)c(Cl)c5)c4c3)o2)CC1
inhibition [1]: 1.89% | inhibition [2]: 3.42% | inhibition [3]: 4% | inhibition [4]: -0.64% | inhibition [5]: 2.65% | inhibition [6]: 4.53% | inhibition [7]: 3.72% | inhibition [8]: 3.59% | inhibition [9]: 5.6% | inhibition [10]: 5.66% | inhibition [11]: 5.75% | inhibition [12]: 0.9% | inhibition [13]: 3.1% | inhibition [14]: 1.17% | inhibition [15]: 3.09% | inhibition [16]: 3.06% | inhibition [17]: 4.57% | inhibition [18]: 0.83% | inhibition [19]: 1.18% | inhibition [20]: 3.06%

CN(C)CCOc1ccc(-c2nc(-c3ccncc3)c(-c3ccc4c(c3)CC/C4=N\O)[nH]2)cc1
inhibition [1]: 2.06% | inhibition [2]: 2.17% | inhibition [3]: 4.78% | inhibition [4]: 2.44% | inhibition [5]: 5.4% | inhibition [6]: 2.89% | inhibition [7]: 4.02% | inhibition [8]: 2.12% | inhibition [9]: 5.29% | inhibition [10]: -0.6% | inhibition [11]: 2.75% | inhibition [12]: 1.23% | inhibition [13]: 8.79% | inhibition [14]: -0.13% | inhibition [15]: 1.11% | inhibition [16]: 0.6% | inhibition [17]: 3.51% | inhibition [18]: 0.25% | inhibition [19]: 1.72% | inhibition [20]: 2.79%

CCc1nn2ncccc2c1-c1ccnc(NC2CC2)n1
inhibition [1]: 1.93% | inhibition [2]: 2.68% | inhibition [3]: 3.56% | inhibition [4]: 0.28% | inhibition [5]: -2.61% | inhibition [6]: 2.22% | inhibition [7]: 3.01% | inhibition [8]: 1.09% | inhibition [9]: 4.1% | inhibition [10]: 2.14% | inhibition [11]: 2.42% | inhibition [12]: -1.38% | inhibition [13]: 1.14% | inhibition [14]: 3.05% | inhibition [15]: 1.03% | inhibition [16]: 1.62% | inhibition [17]: 4.01% | inhibition [18]: 1.12% | inhibition [19]: 2.41% | inhibition [20]: 2.89%

COC(=O)Nc1nc2ccc(S(=O)(=O)c3ccc(NC(=O)Nc4cc(C(F)(F)F)ccc4F)cc3)cc2[nH]1
inhibition [1]: 1.27% | inhibition [2]: 3.1% | inhibition [3]: 0.95% | inhibition [4]: 3.28% | inhibition [5]: 0.53% | inhibition [6]: 2.89% | inhibition [7]: 1.57% | inhibition [8]: 1.79% | inhibition [9]: 1.58% | inhibition [10]: 2.21% | inhibition [11]: 3.39% | inhibition [12]: 3.25% | inhibition [13]: 4.84% | inhibition [14]: 3.17% | inhibition [15]: 4.39% | inhibition [16]: 2.33% | inhibition [17]: 2.89% | inhibition [18]: 0.42% | inhibition [19]: 1.45% | inhibition [20]: 3.34%

NS(=O)(=O)c1ccc(Nc2ncc(-c3ccccc3)o2)cc1
inhibition [1]: 4.32% | inhibition [2]: 2.77% | inhibition [3]: 13% | inhibition [4]: 2.15% | inhibition [5]: 10.4% | inhibition [6]: 1.86% | inhibition [7]: 2.86% | inhibition [8]: 4.14% | inhibition [9]: 11.5% | inhibition [10]: 1.03% | inhibition [11]: 9.24% | inhibition [12]: 10.7% | inhibition [13]: 37.2% | inhibition [14]: 1.52% | inhibition [15]: 15.3% | inhibition [16]: 2.58% | inhibition [17]: 17% | inhibition [18]: 0.42% | inhibition [19]: 0.85% | inhibition [20]: 4.27%

CNC(=O)c1cncc(/C=C/c2ccccc2Cl)c1
inhibition [1]: 0.65% | inhibition [2]: 0.52% | inhibition [3]: 3.45% | inhibition [4]: 3.22% | inhibition [5]: 1.73% | inhibition [6]: 2.89% | inhibition [7]: 3.36% | inhibition [8]: 1.03% | inhibition [9]: 2.25% | inhibition [10]: -2.07% | inhibition [11]: -0.38% | inhibition [12]: 4.61% | inhibition [13]: 4.26% | inhibition [14]: 0.56% | inhibition [15]: 8.62% | inhibition [16]: 0.31% | inhibition [17]: 8.91% | inhibition [18]: 0.88% | inhibition [19]: -1.08% | inhibition [20]: 1.53%
